# In the supplement of paper PMC13380429:
# Values without a mark were called inactive.
# Tested on: Vero E6 infected with SARS-CoV-2
# Experiment: SARS-CoV-2 infection rate relative to infected DMSO; higher = more infection, active = 60 or less
# Settings: 24 h
row,Structure (SMILES),SARS-CoV-2 infection rate [%]
1,Nc1nccc2c1ncn2[C@@H]1O[C@H](CO)[C@@H](O)[C@@H]1O [3-deazaadenosine] (10 µM),106
2,CNCc1cc(-c2ccccc2F)n(S(=O)(=O)c2cccnc2)c1 [vonoprazan] (10 µM),114
3,CNC(=O)[C@@H](NC(=O)[C@H](CC(C)C)[C@H](O)C(=O)NO)C(C)(C)C [marimastat] (10 µM),118
4,CCCOc1ccc(S(=O)(=O)N2CCN(CCO)CC2)cc1-c1nc2c(CCC)cn(CC)c2c(=O)[nH]1 [mirodenafil] (10 µM),95.5
5,COc1cc2ncnc(Nc3ccc(O)c(Br)c3)c2cc1OC (10 µM),103
6,OC[C@H]1NC[C@@H](O)[C@@H](O)[C@@H]1O [1-deoxymannojirimycin] (10 µM),102
7,Cn1cnc2c(NCc3ccccc3)nc(NCCO)nc21 [olomoucine] (10 µM),98.5
8,CC(C)[C@@H](C(=O)Nc1nccs1)c1ccc(Cl)cc1 (10 µM),98.5
9,CC(C)(N)c1cc(C(=O)N[C@@H]2CCc3ccc(Oc4ccnc5c4CCC(=O)N5)cc3C2)cc(C(F)(F)F)c1 (0.833333 µM),99
10,O=[N+]([O-])c1ncc[nH]1 [azomycin-(2-nitroimidazole)] (10 µM),105
11,O=C(O)CC(S)C(=O)O (stereo not given) [mercaptosuccinic-acid] (10 µM),108
12,NCCc1cc[nH]n1 [betazole] (10 µM),105
13,CNC(C)(C)Cc1ccccc1 [mephentermine] (10 µM),117
14,CO/N=C1/C[C@@H](C(=O)NC[C@@H](O)c2ccccc2)N(C(=O)c2ccc(-c3ccccc3C)cc2)C1 [OT-R-antagonist-1] (10 µM),98.5
15,Oc1ncnc2[nH]ncc12 [allopurinol] (10 µM),108
16,COc1ccc(-c2cc(=O)c3c(O)c(OC)c(O)cc3o2)cc1OC [eupatilin] (10 µM),109
17,CCc1nc(-c2cccc(C)c2)c(-c2ccnc(NC(=O)c3ccccc3)c2)s1 (10 µM),104
18,CC(C)(C)C(=O)NCCCC(=O)O [pivagabine] (10 µM),105
19,COCc1c(-c2ccc(NC(=O)Nc3cc(C(F)(F)F)ccc3F)c(F)c2)c2c(N)ncnn2c1CN1CCOCC1 (0.833333 µM),96.5
20,O=C(/C=C/c1ccc(O)c(O)c1)O[C@H](Cc1ccc(O)c(O)c1)C(=O)O [rosmarinic-acid] (10 µM),94.5

row,Structure (SMILES),SARS-CoV-2 infection rate [%]
1,Cn1c(=O)c2[nH]cnc2n(C)c1=O [aminophylline] (10 µM),95
2,COC(=O)Nc1nc2cc(C(=O)c3cccs3)ccc2[nH]1 [nocodazole] (0.833333 µM),104
3,CC(C)(C)c1[nH]cnc1/C=c1\[nH]c(=O)/c(=C/c2ccccc2)[nH]c1=O [plinabulin] (0.833333 µM),112
4,Cc1ccc2c(c1)C1(CCN(CCc3nc(-c4ccccc4)oc3C)CC1)OC(=O)N2 (0.833333 µM),104
5,CN(C)CCC(c1ccc(Br)cc1)c1ccccn1 (stereo not given) [brompheniramine] (10 µM),106
6,CNC(=O)c1ccc(C)c(-n2c(C)cc(OCc3ccc(F)cc3F)c(Br)c2=O)c1 (0.833333 µM),116
7,O=C(O)[C@H](Cc1ccc(Nc2nccc3ccncc23)cc1)NC1=C(Br)C(=O)C12CCCCC2 (10 µM),98
8,c1ccc2nc(N3CCNCC3)ccc2c1 [quipazine] (10 µM),104
9,CN1[C@@H]2C[C@@H](OC(=O)[C@H](CO)c3ccccc3)C[C@H]1[C@@H]1O[C@@H]12 (10 µM),97.5
10,O=C(Nc1cccc(Cl)c1)c1ccccn1 (10 µM),106
11,CC1(C)O[C@@H]2C[C@H]3[C@@H]4C[C@H](F)C5=CC(=O)C=C[C@]5(C)[C@H]4[C@@H](O)C[C@]3(C)[C@]2(C(=O)CO)O1 [flunisolide] (10 µM),109
12,O=C1[C@@H]2[C@H]3CC[C@H](C3)[C@@H]2C(=O)N1CCCCN1CCN(c2ncccn2)CC1 [tandospirone] (10 µM),99
13,Cc1c2oc3c(C)ccc(C(=O)N[C@@H]4C(=O)N[C@H](C(C)C)C(=O)N5CCC[C@H]5C(=O)N(C)CC(=O)N(C)[C@@H](C(C)C)C(=O)O[C@@H]4C)c3nc-2c(C(=O)N[C@@H]2C(=O)N[C@H](C(C)C)C(=O)N3CCC[C@H]3C(=O)N(C)CC(=O)N(C)[C@@H](C(C)C)C(=O)O[C@@H]2C)c(N)c1=O [dactinomycin] (10 µM),109
14,CCC1=C[C@@H]2CN(C1)Cc1c([nH]c3ccccc13)[C@@](C(=O)OC)(c1cc3c(cc1OC)N(C)[C@H]1[C@@](O)(C(=O)OC)[C@H](OC(C)=O)[C@]4(CC)C=CCN5CC[C@]31[C@@H]54)C2 [vinorelbine] (10 µM),115
15,CCCS(=O)(=O)Nc1ccc(F)c(C(=O)c2c[nH]c3ncc(-c4ccc(Cl)cc4)cc23)c1F [vemurafenib] (10 µM),85.5
16,CC12CCC(CC1=O)C2(C)C (stereo not drawn) [camphor-(+)] (10 µM),107
17,CN1CCC2=C(C1)C(c1ccccc1)c1ccccc12 (stereo not given) [phenindamine] (10 µM),112
18,O[C@@H](Cc1ccncc1)C(Cl)(Cl)Cl (10 µM),83.5
19,O=C1C2CC=CCC2C(=O)N1SC(Cl)(Cl)Cl (stereo not given) [captan] (10 µM),93
20,NC(=O)CN1CC(O)CC1=O (stereo not given) [oxiracetam] (10 µM),107
